The test system of assay [1] is Proto-oncogene tyrosine-protein kinase receptor Ret (Homo sapiens), P07949 [Y791F]. The conditions noted are these: at 1 µM.
The target of assay [2] is Macrophage-stimulating protein receptor (Homo sapiens) (UniProt Q04912). The settings on record: at 0.1 µM.
Assay [3] has the same target. The conditions noted are these: at 1 µM.
Assay [4] concerns the target Proto-oncogene tyrosine-protein kinase ROS (Homo sapiens) (UniProt P08922). The settings on record: at 0.1 µM.
The target is the same in assay [5]. The settings on record: at 1 µM.
Assay [6] concerns the target Proto-oncogene tyrosine-protein kinase Src (Homo sapiens) (UniProt P12931). The conditions noted are these: at 0.1 µM.
Assay [7] shares this target. The settings on record: at 1 µM.
The target in assay [8] is Tyrosine-protein kinase Srms (Homo sapiens) (UniProt Q9H3Y6). The conditions noted are these: at 0.1 µM.
Tyrosine-protein kinase Srms (Homo sapiens), sequence (Q9H3Y6 whole entry): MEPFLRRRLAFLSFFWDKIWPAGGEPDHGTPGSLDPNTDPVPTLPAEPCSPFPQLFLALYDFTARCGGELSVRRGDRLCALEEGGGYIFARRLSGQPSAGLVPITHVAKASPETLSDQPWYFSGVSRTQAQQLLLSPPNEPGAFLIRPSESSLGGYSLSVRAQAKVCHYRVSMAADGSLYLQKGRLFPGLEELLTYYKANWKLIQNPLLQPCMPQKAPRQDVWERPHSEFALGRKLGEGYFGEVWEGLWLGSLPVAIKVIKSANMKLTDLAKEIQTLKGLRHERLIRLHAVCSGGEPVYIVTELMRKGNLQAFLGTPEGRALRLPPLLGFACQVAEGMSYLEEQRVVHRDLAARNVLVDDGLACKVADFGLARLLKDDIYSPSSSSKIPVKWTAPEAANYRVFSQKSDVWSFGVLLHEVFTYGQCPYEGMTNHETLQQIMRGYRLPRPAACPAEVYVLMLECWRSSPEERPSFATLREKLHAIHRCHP
Assay [9] has the same target. The conditions noted are these: at 1 µM.
For assay [10], the target named is Tyrosine-protein kinase SYK (Homo sapiens) (UniProt P43405). The settings on record: at 0.1 µM.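 Further: reported percentages are mean inhibition values for SYK.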

The structures appear in SMILES notation.

Proto-oncogene tyrosine-protein kinase Src (Homo sapiens), sequence (P12931 2-536 limits assumed): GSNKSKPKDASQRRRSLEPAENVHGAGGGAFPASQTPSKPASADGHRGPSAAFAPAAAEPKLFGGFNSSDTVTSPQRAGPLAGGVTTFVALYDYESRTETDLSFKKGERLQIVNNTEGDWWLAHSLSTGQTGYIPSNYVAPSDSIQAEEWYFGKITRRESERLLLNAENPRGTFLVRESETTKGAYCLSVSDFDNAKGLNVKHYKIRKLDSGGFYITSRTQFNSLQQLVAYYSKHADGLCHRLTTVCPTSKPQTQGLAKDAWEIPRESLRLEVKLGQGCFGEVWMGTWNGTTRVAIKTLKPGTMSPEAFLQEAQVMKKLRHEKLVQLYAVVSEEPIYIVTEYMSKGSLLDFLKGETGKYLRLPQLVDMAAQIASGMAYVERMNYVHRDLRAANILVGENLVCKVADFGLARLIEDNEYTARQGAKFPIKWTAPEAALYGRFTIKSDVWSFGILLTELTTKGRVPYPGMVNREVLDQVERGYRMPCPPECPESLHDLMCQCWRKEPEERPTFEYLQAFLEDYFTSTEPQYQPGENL
Proto-oncogene tyrosine-protein kinase receptor Ret (Homo sapiens), P07949 [Y791F], sequence (P07949 whole entry Y791F): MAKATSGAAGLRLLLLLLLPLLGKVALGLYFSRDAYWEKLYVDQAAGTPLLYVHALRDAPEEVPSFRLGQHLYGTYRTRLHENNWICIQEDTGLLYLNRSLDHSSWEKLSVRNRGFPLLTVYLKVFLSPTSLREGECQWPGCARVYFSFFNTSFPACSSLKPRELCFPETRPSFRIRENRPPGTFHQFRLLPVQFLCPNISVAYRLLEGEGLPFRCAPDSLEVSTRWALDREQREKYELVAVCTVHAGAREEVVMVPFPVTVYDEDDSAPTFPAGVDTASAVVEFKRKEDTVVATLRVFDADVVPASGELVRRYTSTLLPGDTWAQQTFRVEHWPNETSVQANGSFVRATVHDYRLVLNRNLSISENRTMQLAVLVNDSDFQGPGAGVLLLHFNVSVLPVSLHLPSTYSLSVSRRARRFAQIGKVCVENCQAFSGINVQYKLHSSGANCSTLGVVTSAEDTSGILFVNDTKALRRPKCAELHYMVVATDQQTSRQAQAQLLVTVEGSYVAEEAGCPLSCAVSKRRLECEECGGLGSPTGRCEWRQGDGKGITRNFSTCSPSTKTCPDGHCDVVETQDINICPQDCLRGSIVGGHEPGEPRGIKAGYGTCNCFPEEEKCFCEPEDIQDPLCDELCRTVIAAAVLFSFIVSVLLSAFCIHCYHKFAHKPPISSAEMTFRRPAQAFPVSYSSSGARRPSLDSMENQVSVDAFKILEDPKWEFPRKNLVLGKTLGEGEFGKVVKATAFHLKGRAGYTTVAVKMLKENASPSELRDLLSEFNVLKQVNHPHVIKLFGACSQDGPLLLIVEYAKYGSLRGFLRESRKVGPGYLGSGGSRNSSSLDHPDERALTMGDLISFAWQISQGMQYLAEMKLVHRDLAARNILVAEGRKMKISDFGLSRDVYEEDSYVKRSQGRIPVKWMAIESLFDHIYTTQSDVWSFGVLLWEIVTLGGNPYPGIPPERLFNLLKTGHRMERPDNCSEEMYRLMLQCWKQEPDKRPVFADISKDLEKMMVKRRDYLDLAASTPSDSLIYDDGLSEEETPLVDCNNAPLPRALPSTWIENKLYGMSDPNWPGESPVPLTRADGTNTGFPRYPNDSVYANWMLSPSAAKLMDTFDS
Macrophage-stimulating protein receptor (Homo sapiens), sequence (Q04912 25-304 limits assumed): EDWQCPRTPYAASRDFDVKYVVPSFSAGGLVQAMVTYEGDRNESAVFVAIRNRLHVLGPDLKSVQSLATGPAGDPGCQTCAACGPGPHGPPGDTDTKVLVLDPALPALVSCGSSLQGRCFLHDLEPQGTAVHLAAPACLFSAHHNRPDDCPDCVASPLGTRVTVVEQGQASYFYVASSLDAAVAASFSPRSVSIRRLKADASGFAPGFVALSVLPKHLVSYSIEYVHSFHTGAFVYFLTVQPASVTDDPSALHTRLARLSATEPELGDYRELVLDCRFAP
Macrophage-stimulating protein receptor (Homo sapiens), sequence (Q04912 310-1400 limits assumed): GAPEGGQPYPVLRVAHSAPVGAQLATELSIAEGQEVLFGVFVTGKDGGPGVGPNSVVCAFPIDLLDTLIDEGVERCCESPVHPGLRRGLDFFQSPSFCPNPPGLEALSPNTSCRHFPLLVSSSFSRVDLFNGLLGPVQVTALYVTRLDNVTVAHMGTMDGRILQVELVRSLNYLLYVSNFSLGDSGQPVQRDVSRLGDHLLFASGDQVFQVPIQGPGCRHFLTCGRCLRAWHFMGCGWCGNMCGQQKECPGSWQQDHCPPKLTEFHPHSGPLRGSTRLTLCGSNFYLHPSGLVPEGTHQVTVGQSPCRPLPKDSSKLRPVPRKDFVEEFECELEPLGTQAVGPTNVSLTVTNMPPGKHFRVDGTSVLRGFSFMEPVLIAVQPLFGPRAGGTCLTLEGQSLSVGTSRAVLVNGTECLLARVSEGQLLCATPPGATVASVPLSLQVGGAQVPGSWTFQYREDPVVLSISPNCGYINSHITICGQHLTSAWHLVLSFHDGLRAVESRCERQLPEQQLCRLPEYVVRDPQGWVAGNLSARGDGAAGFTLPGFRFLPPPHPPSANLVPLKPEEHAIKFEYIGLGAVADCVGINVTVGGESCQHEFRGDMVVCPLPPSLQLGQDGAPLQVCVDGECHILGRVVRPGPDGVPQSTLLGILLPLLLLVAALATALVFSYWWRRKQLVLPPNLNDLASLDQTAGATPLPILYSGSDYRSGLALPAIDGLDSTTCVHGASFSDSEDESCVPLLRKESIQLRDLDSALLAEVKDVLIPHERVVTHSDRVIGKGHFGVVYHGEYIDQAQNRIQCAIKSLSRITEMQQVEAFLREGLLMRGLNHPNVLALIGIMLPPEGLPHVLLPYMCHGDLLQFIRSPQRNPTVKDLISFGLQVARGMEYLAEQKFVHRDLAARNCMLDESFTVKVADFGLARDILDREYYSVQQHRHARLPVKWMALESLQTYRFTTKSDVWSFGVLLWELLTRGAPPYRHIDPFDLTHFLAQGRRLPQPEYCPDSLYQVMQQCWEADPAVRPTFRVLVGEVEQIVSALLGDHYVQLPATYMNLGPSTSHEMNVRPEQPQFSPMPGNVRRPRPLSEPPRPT

Broadly, the inhibition is the drop in the measured response relative to a control, in per cent. As for `CS(=O)(=O)CCNCc1ccc(-c2ccc3ncnc(Nc4ccc(OCc5ccccc5)c(Cl)c4)c3c2)o1`, the inhibition came to 12.1% in assay [1]; 3.3% in assay [2]; 5.38% in [3]; 3.99% in assay [4]; 4.36% in assay [5]; 0.6% in assay [6]. Moreover, the inhibition in assay [7] was 3.9%; in assay [8], -0.03%; in [9], -0.79%; in assay [10], 1.87%.

Regarding `COc1ccc(-c2coc3ncnc(N)c23)cc1`, the inhibition was 11% in [1]; 8.95% in [2]; 5.93% in assay [3]; 6.03% in assay [4]; 7.88% in assay [5]; 5.47% in assay [6]. The inhibition was 8.84% in assay [7], -2.61% in assay [8], -2.53% in assay [9] and -0.77% in assay [10].

Take `O=C1NC(=O)C(c2cccc(Cl)c2)=C1Nc1ccc(O)c(Cl)c1`: the inhibition is 2.96% in assay [1]; -9.4% in assay [2]; 6% in [3]; 1.16% in assay [4]; 7.24% in assay [5]; 3.33% in [6]. For the same compound, the inhibition in assay [7] is 5.62%; in assay [8], -0.46%; in assay [9] it was -1.95%; in assay [10], 1.76%.

For the compound `NC(=O)c1cccc(Nc2nccc(Nc3cccc4[nH]ncc34)n2)c1`, the inhibition in assay [1] came out at 79.7%; in assay [2] it was 1.43%; in [3], 4.78%; in assay [4], 21.8%; in [5], 66%; in [6], 86.3%. The inhibition in [7] was 94.9%; in assay [8], 8.24%; in assay [9], 41.9%; in [10], -5.51%.

For the compound `COc1cc2ncn(-c3cc(O[C@H](C)c4ccccc4Cl)c(C(N)=O)s3)c2cc1OC`, the inhibition in assay [1] was 63.8%; in assay [2] it was 14.8%; in [3], 17.8%; in [4] it was 10.7%; in assay [5] it was 36.5%; in assay [6], 7.81%. In addition, the inhibition in assay [7] came out at 40.7%; in [8] it was 2.69%; in assay [9], 6.05%; in [10], 1.76%.

Turning to `O=C1NC(=O)C(c2ccc(Cl)cc2)=C1Nc1ccc(Cl)c(C(=O)O)c1`, the inhibition in assay [1] was -1.73%; in assay [2], -4.02%; in assay [3], 2.12%; in assay [4], 1.45%; in assay [5], 3.13%; in [6] it was 0.48%. For the same compound, the inhibition in assay [7] is -1.52%; in assay [8] it was 0.85%; in assay [9], 2.75%; in assay [10], -1%.

For the compound `Cc1cccc(-c2n[nH]cc2-c2ccc3ncccc3n2)n1`, the inhibition was found to be 18.7% in assay [1]; 3.7% in assay [2]; 1.79% in [3]; 1.26% in [4]; 4.08% in assay [5]; 2.63% in assay [6]. Further, the inhibition in assay [7] stood at 3.67%; in [8], 0.03%; in assay [9], 3.34%; in [10] it was 1.27%.

Consider `CNC(=O)c1cncc(/C=C/c2c(Cl)cccc2Cl)c1`, for which the inhibition in assay [1] is 14.9%; in assay [2], 6.34%; in assay [3], -0.69%; in [4], 11.1%; in assay [5] it was 11.8%; in assay [6], 14.3%. Also, the inhibition in assay [7] amounted to 47.2%; in assay [8], 1.5%; in assay [9], 8.71%; in assay [10] it was 1.45%.

With `NS(=O)(=O)c1ccc(N/N=C2\C(=O)Nc3ccc(C(=O)NCCc4c[nH]cn4)cc32)cc1`, the inhibition in [1] was 63.7%; in [2], 0.68%; in [3], 6%; in assay [4] it was 10.9%; in [5], 18.1%; in [6] it was -1.33%. Besides, the inhibition in assay [7] was 33%; in assay [8] it was -0.78%; in [9], 1.4%; in [10] it was -4.27%.

Regarding `CN(C)c1cc2c(Nc3ccc4nc(Cc5ccccc5)[nH]c4c3)ncnc2cn1`, the inhibition in assay [1] is 27.9%; in [2], 7.08%; in assay [3] it was 3.46%; in [4], 6.18%; in assay [5], 11.8%; in [6], -0.18%. The inhibition in [7] was 20.1%; in assay [8], 1.22%; in assay [9], 8.06%; in assay [10], -5.04%.

For the compound `NS(=O)(=O)c1cccc(-c2ccc3c(NC(=O)C4CC4)n[nH]c3c2)c1`, the inhibition is -2.02% in [1]; 6.3% in assay [2]; 3.46% in assay [3]; 3.46% in assay [4]; 5% in assay [5]; -4.15% in [6]. Further, the inhibition was -1.21% in [7], -0.76% in assay [8], -1.91% in assay [9] and -1.3% in assay [10].

With `Nc1nc(-c2ccccn2)c(-c2ccc3ncccc3n2)s1`, the inhibition in assay [1] came out at 10.2%; in assay [2], 3.66%; in [3], 6.53%; in assay [4], 2.94%; in assay [5] it was 4.03%; in assay [6] it was 0.7%. The inhibition in [7] is 7.78%; in [8], -0.44%; in assay [9] it was -2.72%; in assay [10] it was -1.33%.

Regarding `CCn1c(-c2nonc2N)nc2c(C#CC(C)(C)O)nc(CN3CCCC3)cc21`, the inhibition in [1] is 14.5%; in [2] it was 27.6%; in assay [3], -5.13%; in assay [4], 2.54%; in assay [5], 3.85%; in assay [6], 0.78%. For the same compound, the inhibition was 0.68% in assay [7], -1.37% in assay [8], -0.75% in [9] and 6.45% in assay [10].

Turning to `CCn1c(-c2nonc2N)nc2cncc(C(=O)N3CC[C@H](N)C3)c21`, the inhibition is 13.9% in assay [1]; 2.92% in [2]; 6.19% in assay [3]; 7.46% in [4]; 6.07% in assay [5]; -1.35% in assay [6]. The inhibition in assay [7] was 7.23%; in assay [8], 0.37%; in assay [9] it was -0.65%; in assay [10], -5.72%.

Consider `[O-][S+]1CCN(Cc2ccc(-c3ccc4ncnc(Nc5ccc(OCc6ccccc6)c(F)c5)c4c3)o2)CC1`, for which the inhibition is 5.92% in assay [1]; 2.75% in assay [2]; 7.9% in assay [3]; 3.51% in [4]; 1.61% in assay [5]; 5.28% in assay [6]. Further, the inhibition in [7] is 8.51%; in [8], -1.06%; in assay [9], -3.12%; in assay [10] it was -2.3%.

Turning to `CCCN1CCC=C(c2ccc(Nc3nc(Nc4ccccc4C(N)=O)c4cc[nH]c4n3)c(C)c2)C1`, the inhibition stood at 25.8% in assay [1]; 7.2% in assay [2]; 11.6% in [3]; 24.3% in assay [4]; 61.2% in assay [5]; 8.87% in assay [6]. Besides, the inhibition in [7] was 17.4%; in assay [8], -3.15%; in assay [9] it was 0.8%; in assay [10], -0.42%.

For `COc1cc2c(cc1Nc1nc(N3CCc4ccccc43)c3cc[nH]c3n1)N(C(=O)CN(C)C)CC2`, the inhibition in [1] was 8.94%; in assay [2] it was -4.18%; in assay [3], 4.66%; in assay [4], 70.2%; in assay [5], 79.2%; in [6], 1.56%. Further, the inhibition was 8.12% in assay [7], 0.05% in [8], -1.29% in [9] and 0.91% in assay [10].

The values are drawn from ChEMBL document CHEMBL1961873, “Compounds: GSK PKIS; Assays: Nanosyn kinase panel” (2012).
